# Sampled rows, rich in hits. Any-hit rate of the full collection: about 17%.
# ATXN viability = viability counter-screen for ATXN expression inhibitors. S2 cells (HEK-293 line with an ATXN2-luciferase reporter) viability, CellTiter-Fluor protease fluorescence, 24 h. Potency, µM (series often up to 56.7 µM), usual class: cytotoxic. 400,000 tested, 0.49% active; also: nearly all actives have a fitted effect of over 40% in size
# HepG2 viability = counter-screen for TGF-b inhibitors: cytotoxicity in HepG2 cells | HepG2 CAGA-GFP viability, ATP luminescence, 18 h | Potency, µM (top dose mostly 46.1 µM), without a hit: at the top dose activity change, negative = cytotoxicity, hits mostly cytotoxic | 410,000 tested, 0.76% active | AID 588856
#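 HepG2 CAGA-GFP cells (1000/well, DMEM with 1% FBS) received compound, then TGF-beta at 500 pg/mL final, and were incubated 18 hours at 37 degrees C. Viability was read by CellTiter-Glo luminescence. Media-only wells were set as complete cell-killing and DMSO as no toxicity.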
# TGFb SMAD3 inh = inhibitors of TGF-b signaling; HepG2 CAGA-GFP TGF-b/SMAD3 reporter, GFP fluorescence, 18 h; TGF-beta stimulated, 500 pg/mL final; Potency, µM (series often up to 46.1 µM), without a hit: at the top dose activity, negative = inhibition, usual class: inhibitors; 410,000 tested, 1.2% active; AID 588855; also: % is scaled to controls: 0 for no effect and ±100 for the full control effect; nearly all actives have a fitted effect of over 65% in size
#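 Smad-responsive CAGA-GFP expression was quantified in HEPG2 cells exposed to compounds and 500 pg/mL final TGF-beta for 18 h at 37 degrees C; unstimulated wells defined full inhibition.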
# ATXN2 expr inh = ATXN2 expression inhibition; HEK-293 ATXN2-luciferase reporter, luminescence, 24 h; Potency, µM (top dose mostly 57 µM), inactives show at the top dose activity change, negative = inhibition, actives largely listed as inhibitors; 360,000 tested, 0.72% active; AID 1745845; also: % is scaled to controls: 0 for no effect and ±100 for the full control effect; nearly all actives have a fitted effect of over 55% in size
#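 qHTS (up to 57 uM final) was run with 24 h compound exposure of reporter cells at 37 °C. Each well was multiplexed: SteadyGlo luminescence measured ATXN2-luciferase expression after a fluorogenic Gly-Phe-AFC viability readout (25 uM final).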
# DT40 TDP1 CPT = DT40-hTDP1 cell growth loss with CPT | chicken DT40 Tdp1-/-;hTDP1 cells + 20 nM CPT, ATP luminescence, 48 h | Potency, µM (titrated, usually from 46.2 µM), for inactives: at the top dose activity change, negative = growth inhibition, actives largely listed as inhibitors | 420,000 tested, 12% active; also: % is scaled to controls: 0 for no effect and ±100 for the full control effect; nearly all actives have a fitted effect of over 55% in size
#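 Cell growth measured by CellTiter-Glo luminescence after a minimum 48 h, 37 C compound exposure with 20 nM CPT in Tdp1-knockout DT40 cells stably expressing hTDP1, seeded 400/well; qHTS titration format.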
# TDP1 cell noCPT = qHTS for Inhibitors of human tyrosyl-DNA phosphodiesterase 1 (TDP1): qHTS in cells in absence of CPT; DT40 Tdp1-/- hTDP1 cells, no CPT, ATP luminescence, 48 h; 420,000 tested, 15% active; AID 686978, 2013; Potency, µM (series often up to 46.2 µM), inactives show at the highest dose activity change, negative = growth inhibition, hits mostly inhibitors; also: % is scaled to controls: 0 for no effect and ±100 for the full control effect; nearly all actives have a fitted effect of over 55% in size
#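 Chicken DT40 Tdp1-/- cells stably complemented with human TDP1 were seeded at 400 cells/well with DMSO in place of 20 nM camptothecin. After compound pinning, cells grew at least 48 hr at 37 °C; viability read by CellTiter-Glo luminescence.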
# * = called active by the depositor; i = inactive; ? = inconclusive; nt = not tested or not shown. Calls follow the shape of the dose curve; as a rule, active = well fitted curve in the direction sought with a large enough effect; inconclusive = small, poorly fitted or top-dose-only effect, or another doubt; inactive = no such curve, though single readings can be large; an effect the other way counts as inactive or inconclusive. Potency is read from the fitted curve at half-maximal effect.
SMILES,ATXN viability,HepG2 viability,TGFb SMAD3 inh,ATXN2 expr inh,DT40 TDP1 CPT,TDP1 cell noCPT
O=C(CSc1nnc(SCc2ccccc2Cl)s1)N/N=C/c1c[nH]c2ccccc12,?,-40%,?,-13%,26µM*,?
O=C(NCc1ccccc1)C(=O)NCC(c1cccnc1)N1CCN(c2ccccc2)CC1 (stereo unspecified),i,-30%,?,-13%,16µM*,13µM*
C[C@@H](C(=O)NCc1ccccc1)[C@@H]1C[C@@]1(C)[C@@H](NC(=O)OCc1ccccc1)c1ccccc1,i,2%,0%,-16%,16µM*,?
CCOc1ccc(CNC(=O)c2ccc3nc(Cc4ccc(OC)cc4)oc3c2)cc1OC,i,-1%,-24%,-23%,18µM*,13µM*
CCOC(=O)C(=O)Nc1nccs1,i,-2%,-16%,nt,-4%,0%
O=c1oc(C2(O)CCCCC2)cc2ccc(-c3ccc4[nH]ccc4c3)cc12,i,-18%,-11%,40%,12µM*,?
COc1cc(Cl)c(C)cc1NC(=O)c1cc2c(Cl)nc3ccc(C)cc3c2s1,nt,6%,4%,nt,-4%,-18%
CC(=O)N1c2ccc(S(=O)(=O)N3CCCCCC3)cc2CC1C(=O)NCc1ccccc1F (stereo unspecified),i,-5%,-7%,9%,-31%,-18%
CON(C)C(=O)c1ccccc1N(C)C(=O)OC(C)(C)C,i,38%,29%,-1%,-11%,-7%
CS(=O)(=O)N1CCC2(CC1)CN(Cc1nccs1)C2,nt,nt,nt,nt,8%,-6%
COc1cc(C2c3cc4c(cc3OC(C)(N3CCCC3)C2C)OCO4)cc(OC)c1OC (stereo unspecified),?,-3%,-15%,9%,1.2µM*,1.2µM*
CC(C)(C)N(Cc1ccccc1)C(=O)COC(=O)CSc1ccc([N+](=O)[O-])cc1,i,0%,-43%,2%,?,?
O=C(Nc1ccccc1)c1nc[nH]c1C(=O)Nc1ccccc1F,i,-13%,-1%,-11%,?,12µM*
O=C1c2ccccc2NC(c2ccccn2)N1c1ccccc1F (stereo unspecified),i,-3%,0%,3%,-8%,-2%
COc1ccccc1-c1cc(C(=O)N2CCN(c3ccccc3)CC2)no1,i,8%,-9%,43%,?,-13%
CCc1ccccc1NC(=O)CSc1nc2n[nH]c(C)c2c(=N)n1-c1cccc(C)c1,nt,-16%,?,nt,7.3µM*,3.7µM*
Cc1cc(C(=O)N2CC(C)CC(C)C2)n(-c2ccccc2)n1 (stereo unspecified),?,2%,?,-14%,10µM*,8.2µM*
CN(CC(=O)Nc1cccc(F)c1)CC(=O)NC(c1ccccc1)c1ccccc1,i,-17%,-9%,-14%,23µM*,?
O=C(c1ccco1)N1C(=O)c2cccc3cccc1c23,i,-12%,-6%,14%,12µM*,18µM*
CCn1c(NCc2ccco2)nc2ccccc21,i,2%,2%,-22%,4%,2%
COCCOC(=O)c1c(C)oc2ccc(O)c(CN3CCC(C)CC3)c12,i,-16%,2%,-13%,-23%,-20%
CCC/C=N/NC(=O)c1cc(-c2ccccc2)nc2ccccc12,i,-1%,-1%,-21%,-10%,?
CCN(CC)CCCNC(=O)/C(=C\c1cccn1C)NC(=O)c1cccs1,i,34%,11%,-8%,2%,-3%
CCOc1ccc(NC(=O)NCCN2CCN(c3cc(Cl)ccc3C)CC2)cc1,i,3%,0%,-11%,21µM*,?
